# Data: PubChem BioAssay AID1851 (National Center for Advancing Translational Sciences (NCATS), 2009)
# “And” between values parts separate entries of the source, which are not always exact repeats. Equal values may be shown once. Out of some 16,000 compounds screened, about 5,700 (36%) were called active. Another 24% or so got no clear call; they are omitted. The call rests on the fitted dose curve; in most records, active means well fitted curve in the direction sought with a large enough effect; inconclusive means small, poorly fitted or top-dose-only effect, or effect the other way; inactive means no such curve, though single readings can be large or run the other way. The list shows a part of the results.
# Target: Cytochrome P450 1A2 (Homo sapiens) (UniProt P05177)
# Sequence (P05177 whole entry, looked up): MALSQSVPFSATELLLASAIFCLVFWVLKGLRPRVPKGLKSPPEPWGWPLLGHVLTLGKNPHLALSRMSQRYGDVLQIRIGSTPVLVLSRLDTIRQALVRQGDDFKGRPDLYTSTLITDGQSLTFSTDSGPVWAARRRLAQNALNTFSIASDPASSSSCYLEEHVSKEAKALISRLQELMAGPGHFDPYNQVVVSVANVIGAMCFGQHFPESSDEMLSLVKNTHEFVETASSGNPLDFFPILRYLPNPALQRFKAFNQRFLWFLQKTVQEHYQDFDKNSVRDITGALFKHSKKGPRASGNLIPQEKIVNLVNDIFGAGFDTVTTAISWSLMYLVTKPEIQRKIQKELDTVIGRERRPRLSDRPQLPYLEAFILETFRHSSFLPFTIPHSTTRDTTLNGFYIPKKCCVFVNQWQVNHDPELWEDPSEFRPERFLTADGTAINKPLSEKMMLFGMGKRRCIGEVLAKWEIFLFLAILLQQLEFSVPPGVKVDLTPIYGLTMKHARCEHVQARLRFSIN
# Test: Cytochrome panel assay with activity outcomes
# Conditions: recombinant CYP, pro-luciferin dealkylation, luminescence, p450-cyp1a2; series mostly up to 57.1 µM
# On the % scale 0 is the no-effect control and ±100 the full control effect.
SMILES,AC50,"activity, negative = inhibition"
CO[C@@H]1COC(=O)C/C=C\[C@@H](C)[C@@H]2C=C[C@H](O)[C@@H](COC(=O)CCC[C@H]1C)O2,,1.73% [at 11.4 µM] (inactive)
Cc1ccc(NC(=S)NC2CCCC2)cc1,15.8 µM (active),
COc1ccccc1NC(=O)CN1CCN(c2ccccc2F)CC1,25.1 µM (active),
CC(=O)N1CCC2(CC1)CN(c1ccccn1)C2,inactive,
Cc1ccc(C(=O)N2C3C=CC(C3)C2(C(F)(F)F)C(F)(F)F)cc1 (configuration not stated),inactive,
O=C(N/N=C1\CCCc2ccccc21)c1ccc([N+](=O)[O-])cc1Cl,15.8 µM (active),
Cc1nc2cnc(Oc3cccc(Cl)c3)nc2n(C2CC2)c1=O,6.31 µM (active),
Cn1ccnc1SCC(=O)Nc1sccc1C#N,3.16 µM (active),
O=C(NC(=S)Nc1ccc(C(=O)N2CCOCC2)cc1)c1ccc([N+](=O)[O-])cc1,inactive,
COc1ccc(/C(O)=C2\C(=O)C(=O)N(c3cc(C)on3)C2c2ccc(OC)c(OC)c2)cc1OC (configuration not stated),inactive,
CN(CCc1ccccn1)c1ccc2c(c1)Cc1ccccc1-2,0.631 µM (active),
CCCc1cc(=O)[nH]c(=S)[nH]1,inactive,
CCOC(=O)Cc1csc(NS(=O)(=O)c2ccccc2)n1,inactive,
O=C(O)c1cc2ccccc2c(S(=O)(=O)O)c1O,,6.64% [at 11.4 µM] (inactive)
COc1ccc(-n2c(C)nn(C)c2=O)cc1,inactive,
O=C(O)C(Cc1cccs1)C(=O)O,,-2.09% [at 2.29 µM] (inactive)
Cc1cccc(CNc2ncncc2-c2ccc3c(c2)OCO3)c1,0.126 µM (active),
c1ccc(-c2nc(NCc3cccnc3)c3ccccc3n2)cc1,1.12 µM (active),
CC1=NS(=O)(=O)c2cc(Cl)ccc2N1,3.16 µM (active) and 2 µM (active),
C[C@@H]1O[C@@H](n2cc(F)c(=O)[nH]c2=O)[C@H](O)[C@@H]1O,inactive,
CN(c1ccccc1)c1nc(-n2ccnc2)nc(-n2ccnc2)n1,0.158 µM (active),

SMILES,AC50,"activity, negative = inhibition"
COC(=O)C1Cc2c([nH]c3ccccc23)CN1 (configuration not stated),0.398 µM (active),
COc1ccccc1-c1c(C(F)(F)F)oc2cc(OC(=O)c3cccc([N+](=O)[O-])c3C)ccc2c1=O,inactive,
Cc1cc(C)cc(OCC(=O)NNC(=O)c2cc(C)[nH]n2)c1,inactive,
COC(=O)C/C=C\[C@@H](C)[C@@H](/C=N\OC[C@@H](C)[C@H](OCc1ccccc1)C(C)C)OC,,-0.613% [at 11.4 µM] (inactive)
COCCNc1ncnc2ccc(-c3ccc(N(C)C)cc3)cc12,0.251 µM (active),
CC(C)(CO)[C@H](O)C(=O)NCCCO,inactive,
Cc1noc(C)c1-c1nc(NCc2cccs2)c2ccccc2n1,0.2 µM (active),
CCN1CCN(c2nn3c(=O)c4ccccc4nc3c3ccccc23)CC1,6.31 µM (active),
COc1cc(-c2nnc(-c3ccc(N4CCOCC4)cc3)o2)cc(OC)c1OC,inactive,
O=[N+]([O-])c1cccc(-c2nc(-c3cccs3)c(-c3cccs3)[nH]2)c1,1 µM (active),
Cc1noc(C)c1-c1cc(Nc2ccc(F)cc2)ncn1,0.501 µM (active),
CN(C)c1ccc(-c2ccc3ncnc(N4CCNCC4)c3c2)cc1,2.51 µM (active),
COc1ccc(-c2coc3cc(OC)cc(O)c3c2=O)cc1,3.16 µM (active),
CC(C)(C)c1ccc(OCC(=O)O)c(Cl)c1,,-16.2% [at 11.4 µM] (inactive)
CC(C)=CCC1=C(OCC(=O)O)C(=O)c2ccccc2C1=O,0.501 µM (active),
COc1ccc(-n2c(=O)c(-c3ccc(Cl)cc3)nc3cnc(N4CCOCC4)nc32)cc1,15.8 µM (active),
COc1ccc(C(C(=O)NC2CCCCC2)N(C(=O)CCCC(=O)Nc2ccccn2)c2ccc3c(c2)OCCO3)cc1 (configuration not stated),inactive,
c1cncc(CNc2ncn[nH]2)c1,,-7.88% [at 11.4 µM] (inactive)
CCCCCCCCCCCCCCCCCC(=O)O[C@H](CC(=O)O)C[N+](C)(C)C,inactive,
O=C(O)c1cc(-c2ccncc2)nc2ccccc12,,-9.92% [at 11.4 µM] (inactive)
C/C(CCC(=O)OC[C@@H]1O[C@H](C#Cc2ccccc2)C=C[C@@H]1Oc1ccc(C)cc1)=N/OC[C@@H](C)[C@H](OCc1ccccc1)C(C)C,,-1.97% [at 11.4 µM] (inactive)

SMILES,AC50,"activity, negative = inhibition"
C#CCCCO/N=C1/C[C@@H](O)[C@@H](O)[C@@H]2[C@@H]3C(=O)N(CCC(=O)OCC)C(=O)[C@H]3CC[C@@H]12,,-0.481% [at 11.4 µM] (inactive)
O=C(O)CCCCCNC(=O)c1ccccc1Br,inactive,
CN(C)c1ccc(-c2nc(-n3ccnc3)c3ccccc3n2)cc1,0.316 µM (active),
CCCCc1nc(SCC(=O)Nc2ncccn2)n[nH]1,inactive,
CC(=O)O[C@]1(C)N=NC2(CCCCC2)O1,,-9.6% [at 11.4 µM] (inactive)
CCN(CC)S(=O)(=O)c1cc(C(=O)Nc2ccccc2C(=O)O)ccc1OC,15.8 µM (active),
CC(=O)N1CCC2(CCCN(c3ccccc3)C2)CC1,inactive,
NS(=O)(=O)c1cc2c(cc1Cl)NC(CSCc1ccccc1)=NS2(=O)=O,inactive,
CN(C)Cc1ccccc1-c1cc(NCc2cccs2)ncn1,25.1 µM (active),
CN(C)S(=O)(=O)c1ccc(Nc2ccc(O)c3c2C(=O)c2c([N+](=O)[O-])ccc(O)c2C3=O)cc1,0.126 µM (active),
Nc1nc(-c2cc(-c3cccc4ccccc34)nc(N)n2)cc(-c2cccc3ccccc23)n1,,-4.4% [at 2.29 µM] (inactive)
C=CCNc1nc(SCC=C)nc2ccsc12,0.501 µM (active),
COc1cc2c(cc1NC(=O)c1cc(-c3cccnc3)nc3ccc(C)cc13)oc1ccccc12,12.6 µM (active),
O=C(NC[C@@H](O)CO)c1c(I)c(C(=O)NC[C@@H](O)CO)c(I)c(N(CCO)C(=O)CO)c1I,inactive,
Cc1cc(C=O)c(C)n1-c1ccc(N2CCCCC2)c([N+](=O)[O-])c1,14.1 µM (active),
CN1CCN(c2ncnc3ccc(-c4ccc5c(c4)OCO5)cc23)CC1,2.51 µM (active),
CN(Cc1ccco1)c1cc(-c2cccc(C#N)c2)ncn1,0.794 µM (active),
O=C1C2C3C=CC(C3)C2C(=O)N1/N=C/c1cn(Cc2ccccc2)c2ccccc12 (configuration not stated),15.8 µM (active),
NC/C=C\C(=O)O,inactive,
CC(C)NC(=O)CC(=O)N/N=C/c1ccc(F)cc1,15.8 µM (active),
